Compound activity as filed in PubChem BioAssay.
TRHR ag = activates the human TRH receptor. P34981. TRHR cells, calcium flux fluo-8, FDSS agonist mode. activation, % at 2 µM. 360,000 tested, 0.18% active. AID 493084
Target sequence (P34981 whole entry, looked up): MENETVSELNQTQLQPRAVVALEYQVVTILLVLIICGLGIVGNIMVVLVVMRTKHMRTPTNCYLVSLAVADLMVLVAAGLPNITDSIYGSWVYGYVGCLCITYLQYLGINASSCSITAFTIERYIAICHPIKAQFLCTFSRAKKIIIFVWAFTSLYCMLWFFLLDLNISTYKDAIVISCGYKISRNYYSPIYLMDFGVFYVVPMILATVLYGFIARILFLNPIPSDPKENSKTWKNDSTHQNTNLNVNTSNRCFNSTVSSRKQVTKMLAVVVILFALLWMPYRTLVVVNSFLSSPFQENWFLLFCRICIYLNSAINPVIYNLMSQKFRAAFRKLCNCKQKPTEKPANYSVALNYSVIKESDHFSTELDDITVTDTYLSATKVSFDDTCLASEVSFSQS
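In this calcium-flux screen, cells bearing human TRHR are dye-loaded with fluo-8, baselined for 10 cycles, then exposed to library compounds; positive kinetic calcium responses during the agonist phase mark hits, with TRH as control.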
TRHR PAM = allosteric enhancers of human TRH receptor | P34981 | AID 493056 | enhancement, % at 2 µM | TRHR cells, fluo-8 calcium fluorescence, EC20 TRH enhancement | 360,000 tested, 0.66% active; in the data active = enhancement above about 30%
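Enhancer read-out: after compound pinning and an initial kinetic agonist-mode read, an EC20 of TRH (10 nM final) was injected and fluo-8 calcium signal (Ex 480/Em 530) followed at 1 s/cycle for 100 cycles in TRHR-expressing cells.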
D1 antagonist = human D1 dopamine receptor antagonism | HEK293 TREx D1 cells, calcium flux, dopamine EC80; active compounds read low | activity change, negative = inhibition, % at 10 µM | 360,000 tested, 3.2% active; in the data active = activity change below about -30%
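Tetracycline-induced HEK293 T-REx cells with force-coupled D1 receptor were loaded with a no-wash calcium dye. Compound was added after a 10 s baseline and read kinetically for 180 s; EC80 dopamine was then added and calcium flux followed another 180 s.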
D1 potentiator = human D1 dopamine receptor positive modulation. P21728. HEK293 TREx D1 cells, calcium flux, dopamine EC20 potentiation. potentiation, % at 10 µM. 360,000 tested, 0.036% active; in the data active = potentiation above about 30%
D1 ag = human D1 receptor agonism. HEK293 T-REx D1 cells, calcium flux, agonist mode. 360,000 tested, 1% active. P21728. activation, % at 2 µM
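Tetracycline-induced HEK293 TREx D1 cells, force-coupled to calcium signalling, were dye-loaded with a no-wash calcium kit. Compound was pin-added after a 10 s baseline. Fluorescence was read kinetically at 1 cycle/s for 180 s, with calcium rises flagged as agonism.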
Large screens that a line does not name were inactive; ! = not confirmed by another sample. Only some compounds are listed: those with a hit (about 4.7% of all), similar ones and a draw of the others. Rule as the data show it, unless noted: active = activation above about 30%; inactive = the rest.

Cn1c(=O)c(NCCc2ccccc2)c2c3c(cccc31)C(=O)c1ccccc1-2	TRHR ag 175.4, D1 antagonist -77.6, D1 ag 393.8
CCC1CCCCN1CC(C)(C)NS(=O)(=O)c1ccccc1 (stereo not drawn)	D1 antagonist -44.4
O=C(/C=C/c1ccc2c(c1)OCO2)c1ccco1	none
CCCc1cc(=O)oc2cc(C)cc(OCC(=O)N3CCC(C(=O)O)CC3)c12	D1 antagonist -64.3
Cc1ccc(CC(=O)Nc2ncc([N+](=O)[O-])s2)cc1	D1 antagonist -39.0
N#Cc1nc(-c2ccccc2F)oc1NC1CCCCC1	D1 antagonist -34.2 (no result: D1 potentiator)
O=C(Nc1nnc(-c2ccncc2)o1)c1ccc2ccccc2c1	none
COc1ccc(NC(=O)c2cccc(N3C(=O)C4C5C=CC(C5)C4C3=O)c2)c(OC)c1 (stereo not drawn)	none
Cc1ccccc1-c1noc(-c2cc3ccccc3oc2=O)n1	none
O=C(COC(=O)CSc1ccc([N+](=O)[O-])cc1)NCCCc1ccccc1	D1 antagonist -33
CC(C)[C@H](NC(=O)OCc1ccccc1)C(=O)OCC(=O)NCCc1ccccc1	none
CC(=O)c1ccc(NS(=O)(=O)c2ccc(C)cc2)cc1	none
CCOc1ccc(-c2c(C(=O)N/N=C/c3ccc(OC(C)C)cc3)nnn2-c2nonc2N)cc1	none
COc1ccc(OC)c(C2=C[N+](=O)C(C)(C)C(C)(C)N2[O-])c1	D1 potentiator 54
COc1cc(NC(=O)Nc2ccccc2OC)c(OC)cc1NC(=O)CN1CCCCC1	D1 antagonist -32
CC(C)c1cc(C(=O)Nc2cccc(Cl)c2)no1	none
Cc1ccc(S(=O)(=O)N(C)CCCC(=O)Nc2ccc(F)cc2)cc1	none
Cc1cc(F)ccc1NC(=O)CS(=O)(=O)c1cccc2nsnc12	none
CCOc1ccc2c(c1)c(=O)c(S(=O)(=O)c1ccc(C)cc1)cn2Cc1ccccc1Cl	none
COc1ccc(COCC(O)CN2CCN(S(=O)(=O)c3ccc(C(C)C)cc3)CC2)cc1 (stereo not drawn)	D1 antagonist -30.3
COC(=O)C1CCN(c2nc3ccccc3nc2C(C#N)C(=O)NCCc2ccccc2)CC1 (stereo not drawn)	D1 antagonist -35.3
CC(C)c1nnc(NC(=O)c2cccs2)s1	D1 antagonist -53
COc1ccc(C(=O)N/N=C/c2sc3ccccc3c2O)cc1	none
Cc1ccc(C(=O)NCCc2nnc3ccc(SCC(=O)N4CCCCC4)nn23)cc1	TRHR PAM 33
CSc1nc(N)nc(SCCS(=O)(=O)c2ccc(Cl)cc2)c1C#N	D1 antagonist -31
CCn1c(C(=O)N2CCCC(C(=O)NCCCOC)C2)cc2sccc21 (stereo not drawn)	none
O=C(NCC1CCCO1)c1cccc(Oc2ccc([N+](=O)[O-])cc2)c1 (stereo not drawn)	D1 antagonist -34.8
COC(=O)CC(=O)CSc1nc2cc(C(=O)NCC(C)C)ccc2c(=O)n1CCc1ccccc1	none
CCn1c(Cc2ccccc2)nnc1SCC(=O)NC1CC1	D1 antagonist -32
COc1cc(C(=O)Oc2ccccc2)ccc1OCc1c(C)noc1C	D1 antagonist -37
C=CCNC(=S)NNC(=O)c1ccccc1	TRHR PAM 39.3
COc1ccccc1NC(=O)c1c(-c2ccc(C)cc2)nnc2ccccc12	none
O=C(CCc1ccccc1)N1CCN(S(=O)(=O)c2cccs2)CC1	D1 antagonist -40
COc1ccc([C@H]2CC(=O)C=C(c3cccc4c3sc3ccccc34)C2)cc1OC	D1 antagonist -36
CCCc1cc(=O)n2c(C(=O)Nc3ccc(OCC)cc3)c(C(=O)Nc3ccc(C)cc3)sc2n1	none
COc1cccc(C(C)NC(=S)NCc2ccc(F)cc2)c1 (stereo not drawn)	none
Cc1ccc(NC(=O)c2cnc(SCC(=O)N3CCCc4ccccc43)n(C)c2=O)cc1	none (no result: D1 antagonist)
CCOc1ccc(CCNc2ncnc3onc(-c4ccc(Cl)cc4)c23)cc1	D1 antagonist -48
COc1ccc(NC(=O)c2ccc3c(c2)CCN3S(=O)(=O)c2ccccc2)cc1	D1 antagonist -51!
CCCCCCCCCCOC(=O)Cn1c(COc2ccccc2OC)[n+](C)c2ccccc21	D1 ag 183
C=CCNC(=O)CSc1nnc(-c2ccc(S(=O)(=O)N3CCCC3)cc2)n1C	none (no result: D1 potentiator)
COc1nccnc1NS(=O)(=O)c1ccc(NC(=S)NC(=O)/C=C/c2ccc(F)cc2)cc1	D1 antagonist -37.8
NC(=O)Cn1c(=O)n(CCCCCC(=O)NCc2ccccc2Cl)c(=O)c2sccc21	none
O=C(CC1CCCC1)Nc1cccc(Br)c1	D1 antagonist -38
CCc1nnc(N/N=C\c2ccc(OC(C)=O)c(OC)c2)n1N	none
COc1ccc(N/C=C/c2nc(SC)nnc2C)cc1	none
O=C(NN1C(=O)C2C3C=CC(C4CC34)C2C1=O)c1ccc(Br)cc1 (stereo not drawn)	none
Cc1ccc(S(=O)(=O)NCC2CCC(C(=O)NCc3cccnc3)CC2)cc1 (stereo not drawn)	D1 antagonist -32
CC1CCN(CC(O)COC2CCC(C(C)(C)C)CC2)CC1 (stereo not drawn)	none
CCN(CC)c1ccc(-c2nc(-c3ccccc3C)no2)cc1[N+](=O)[O-]	none
CCNc1cccc2c1C(=O)N(C)C2=O	none
Cc1c(C(=O)NCc2cccc(Br)c2)oc2ccc3c(c12)C(=O)CC(C)(C)O3	none
COc1ccc(CCNc2nnc(Sc3nnnn3-c3ccccc3)s2)cc1OC	D1 antagonist -53
Cc1ccc(-n2c3nc(=O)n(C)c(=O)c-3cc3c(Cl)cccc32)c(C)c1	none
COc1cc(CNC2CCCC2)cc(Cl)c1OCc1ccc(F)cc1	D1 ag 32.3
CCOC(=O)c1ccc(Nc2sc(C(=O)c3cccc([N+](=O)[O-])c3)c(N)c2C#N)cc1	D1 antagonist -32
Cc1cc(N2CCCCC2)nc(NCc2ccccc2)n1	D1 antagonist -50, D1 ag 81
CCCCNS(=O)(=O)c1ccc(NC(=O)c2c(-c3ccccc3)noc2C)cc1	none
COc1cccc(NC(=O)CSc2nc(=O)[nH]c3c2CCCC3)c1	none (no result: D1 antagonist)
Cc1ccc(NC(=O)CN2C(=O)C(c3ccccc3)=NC23CCCCC3)cc1C	none
COc1ccc2cc(CN(CC3CCCO3)C(=O)Nc3ccccc3OC)c(=O)[nH]c2c1 (stereo not drawn)	none
COc1ccccc1C(=O)N/N=C/C(C)=C/c1ccccc1	D1 antagonist -64
